# Data taken from the supplement of paper PMC8728848.
# The entries come from a sample that favours the strongest signals as a whole.
# B1: 4F2hc (Homo sapiens), P08195 (protein)
# chain: WWHTGALYRIGDLQAFQGHGAGNLAGLKGRLDYLSSLKVKGLVLGPIHKNQKDDVAQTDLLQIDPNFGSKEDFDSLLQSAKKKSIRVILDLTPNYRGENSWFSTQVDTVATKVKDALEFWLQAGVDGFQVRDIENLKDASSFLAEWQNITKGFSEDRLLIAGTNSSDLQQILSLLESNKDLLLTSSYLSDSGSTGEHTKSLVTQYLNATGNRWCSWSLSQARLLTSFLPAQLLRLYQLMLFTLPGTPVFSYGDEIGLDAAALPGQPMEAPVMLWDESSFPDIPGAVSANMTVKGQSEDPGSLLSLFRRLSDQRSKERSLLHGDFHAFSAGPGLFSYIRHWDQNERFLVVLNFGDVGLSAGLQASDLPASASLPAKADLLLSTQPGREEGSPLELERLKLEPHEGLLLRFPYAA
# Tests used:
# Test in all cases: glycan array binding signal (z-score within array); higher = stronger binding
# Conditions in all cases: glycan notation: IUPAC condensed, linker removed
# [1] = molecular target: Fuc(a1-2)Gal(b1-4)GlcNAc(b1-2)Man(a1-3)[Fuc(a1-2)Gal(b1-4)GlcNAc(b1-2)Man(a1-6)]Man(b1-4)GlcNAc(b1-4)GlcNAc
# Method in brief: (§1)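 Glycan array binding is given as a within-array Z-score, which can be read as non-binding when negative. The arrays, 3228 of them, came from the Consortium for Functional Glycomics database and were retained only where the protein sequence was available. Z-scores were averaged across arrays of the same protein sequence at different concentrations or buffers and across linkers.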
# [2] = molecular target: Fuc(a1-2)Gal6S(b1-4)Glc6S
# Method in brief: as §1
# [3] = molecular target: Fuc(a1-2)Gal6S(b1-4)GlcNAc
# Method in brief: as §1
# [4] = molecular target: Fuc(a1-2)[GalNAc(a1-3)]Gal(b1-4)Glc
# Method in brief: as §1
# [5] = molecular target: Fuc(a1-3)[Gal(b1-4)]GlcNAc6S
# Method in brief: as §1
# [6] = molecular target: Gal(a1-3)[Gal(a1-4)]Gal(b1-4)GlcNAc
# Method in brief: as §1
# Gal(a1-4)GlcNAc = molecular target: Gal(a1-4)GlcNAc
# Method in brief: as §1
# [7] = molecular target: Gal(b1-3)GalNAc(a1-3)[Fuc(a1-2)]Gal(b1-4)GlcNAc
# Method in brief: as §1
# [8] = molecular target: Gal(b1-3)GlcNAc(b1-2)Man(a1-3)[Gal(b1-3)GlcNAc(b1-2)Man(a1-6)]Man(b1-4)GlcNAc(b1-4)GlcNAc
# Method in brief: as §1
# Gal(b1-4)GlcNAc = molecular target: Gal(b1-4)GlcNAc
# Method in brief: as §1
# Gal3S(b1-3)GlcNAc = molecular target: Gal3S(b1-3)GlcNAc
# Method in brief: as §1
# Gal3S4S(b1-4)GlcNAc = molecular target: Gal3S4S(b1-4)GlcNAc
# Method in brief: as §1
# GalNAc(b1-3)Gal = molecular target: GalNAc(b1-3)Gal
# Method in brief: as §1
# [9] = molecular target: GlcNAc(a1-4)Gal(b1-4)GalNAc
# Method in brief: as §1
# [10] = molecular target: GlcNAc(b1-4)[GlcNAc(b1-6)]GalNAc
# Method in brief: as §1
# [11] = molecular target: GlcNAc(b1-6)Gal(b1-4)GlcNAc
# Method in brief: as §1
# GlcNAc3Prop(b1-4)GlcNAc = molecular target: GlcNAc3Prop(b1-4)GlcNAc
# Method in brief: as §1
# [12] = molecular target: GlcNAc6S(b1-3)Gal(b1-4)GlcNAc
# Method in brief: as §1
# Kdn(a2-6)Gal(b1-4)GlcNAc = molecular target: Kdn(a2-6)Gal(b1-4)GlcNAc
# Method in brief: as §1
# [13] = molecular target: Neu5Ac(a2-3)Gal(b1-3)[Fuc(a1-4)]GlcNAc
# Method in brief: as §1
# [14] = molecular target: Neu5Ac(a2-3)Gal(b1-4)GlcNAc(b1-2)Man(a1-3)[Neu5Ac(a2-6)Gal(b1-4)GlcNAc(b1-2)Man(a1-6)]Man(b1-4)GlcNAc(b1-4)GlcNAc
# Method in brief: as §1
# [15] = molecular target: Neu5Ac(a2-3)Gal(b1-4)GlcNAc(b1-3)GalNAc
# Method in brief: as §1
# [16] = molecular target: Neu5Ac(a2-3)Gal(b1-4)[Fuc(a1-3)]GlcNAc(b1-6)[Neu5Ac(a2-3)Gal(b1-3)]GalNAc
# Method in brief: as §1
# [17] = molecular target: Neu5Ac(a2-3)[GalNAc(b1-4)]Gal(b1-4)GlcNAc
# Method in brief: as §1
# [18] = molecular target: Neu5Ac(a2-6)Gal(b1-4)GlcNAc(b1-2)Man(a1-3)[GlcNAc(b1-2)Man(a1-6)]Man(b1-4)GlcNAc(b1-4)GlcNAc
# Method in brief: as §1
# [19] = molecular target: Neu5Ac(a2-6)Gal(b1-4)GlcNAc(b1-2)Man(a1-6)[Man(a1-3)]Man(b1-4)GlcNAc(b1-4)GlcNAc
# Method in brief: as §1
# [20] = molecular target: Neu5Ac(a2-8)Neu5Ac(a2-8)Neu5Ac
# Method in brief: as §1
binder,measurement,setting,value
B1,glycan array binding signal (z-score),[1],-0.399
same,glycan array binding signal (z-score),[2],-0.953
same,glycan array binding signal (z-score),[3],-1.01
same,glycan array binding signal (z-score),[4],6.38
same,glycan array binding signal (z-score),[5],2.68
same,glycan array binding signal (z-score),[6],-0.32
same,glycan array binding signal (z-score),Gal(a1-4)GlcNAc,-0.668
same,glycan array binding signal (z-score),[7],-0.507
same,glycan array binding signal (z-score),[8],3.66
same,glycan array binding signal (z-score),Gal(b1-4)GlcNAc,-0.318
same,glycan array binding signal (z-score),Gal3S(b1-3)GlcNAc,0.65
same,glycan array binding signal (z-score),Gal3S4S(b1-4)GlcNAc,3.95
same,glycan array binding signal (z-score),GalNAc(b1-3)Gal,-0.631
same,glycan array binding signal (z-score),[9],-1.21
same,glycan array binding signal (z-score),[10],0.848
same,glycan array binding signal (z-score),[11],0.103
same,glycan array binding signal (z-score),GlcNAc3Prop(b1-4)GlcNAc,0.691
same,glycan array binding signal (z-score),[12],-1.04
same,glycan array binding signal (z-score),Kdn(a2-6)Gal(b1-4)GlcNAc,0.863
same,glycan array binding signal (z-score),[13],1.08
same,glycan array binding signal (z-score),[14],-0.878
same,glycan array binding signal (z-score),[15],-0.993
same,glycan array binding signal (z-score),[16],3.35
same,glycan array binding signal (z-score),[17],-0.5
same,glycan array binding signal (z-score),[18],-0.141
same,glycan array binding signal (z-score),[19],5.26
same,glycan array binding signal (z-score),[20],-0.566
